Bioassay records (PubChem BioAssay)
This is a sample that favours compounds with a hit; in the whole collection about 3.8% have one here.
ERa SRC1 pot: enhances coactivator binding to human estrogen receptor alpha; TR-FRET ERalpha-LBD/SRC-Cy5 coactivator binding, 2 h; 100 = basal binding, no effect; P03372; 86,000 compounds, 1.3% hits; coactivator binding (% of control), % at 25.6 µM; in the data active means activity above about 200%;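 further: binding measured in presence of low estradiol as agonist stimulus; 0% = peptide alone without receptor and 100% = receptor with peptide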
ERb coact inh: ER-beta (human) coactivator binding inhibition | Q92731 | TR-FRET ER-beta LBD / SRC1-Cy5 peptide binding; receptor agonist-loaded with 1 µM estradiol | inhibition, % at 25.6 µM | 86,000 compounds, 1.3% hits;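 active means compounds whose percent inhibition of the receptor-coactivator binding signal exceeds about 50% in the single-dose screen, limit read from the data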;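 further: 0% = receptor plus peptide wells without compound and 100% = peptide-only wells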
Target sequence (Q92731 whole entry, looked up, the tested form may be a part): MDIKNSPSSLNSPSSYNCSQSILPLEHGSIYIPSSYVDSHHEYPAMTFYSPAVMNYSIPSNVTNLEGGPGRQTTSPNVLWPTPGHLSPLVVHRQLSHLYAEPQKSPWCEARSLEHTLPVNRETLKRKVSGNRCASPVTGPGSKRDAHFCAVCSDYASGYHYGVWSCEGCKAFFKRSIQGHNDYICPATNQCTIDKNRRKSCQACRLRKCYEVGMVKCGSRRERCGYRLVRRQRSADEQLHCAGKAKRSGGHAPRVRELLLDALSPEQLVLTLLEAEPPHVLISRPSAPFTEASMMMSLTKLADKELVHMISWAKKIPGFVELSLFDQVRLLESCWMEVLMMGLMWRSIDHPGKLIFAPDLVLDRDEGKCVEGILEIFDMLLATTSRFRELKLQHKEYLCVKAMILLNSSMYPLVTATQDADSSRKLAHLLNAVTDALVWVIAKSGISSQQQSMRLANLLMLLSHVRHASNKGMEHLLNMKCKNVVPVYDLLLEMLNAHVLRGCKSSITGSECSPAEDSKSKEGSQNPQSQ
Smad3 FoxH1 inh: inhibitors of human Smad3 transcription factor binding; 88,000 compounds, 0.29% hits; inhibition, % at 25 µM; P84022; TR-FRET Smad3/Dy647-FoxH1 peptide binding, europium anti-His;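 active means compounds that reduce the energy-transfer binding signal between the protein and its labelled peptide by more than half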;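 further: 0% = Smad3 plus labelled peptide maximal FRET and 100% = peptide-only background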
Calb biofilm kill: kills Candida albicans biofilms | C. albicans biofilm + clotrimazole, Alamar Blue | inhibition, % at 6 µM | 85,000 compounds, 0.14% hits | AID 834;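 active means inhibition above 20%; inactive means inhibition below 20%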;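 further: preformed 24 hr biofilms exposed to compound for 48 hr; 0% = biofilm without compound and 100% = blank killed by clotrimazole plus chlorhexidine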
MT1-MMP txn act: MT1-MMP promoter transcription activation. HT1080 MT1-MMP promoter luciferase reporter, luminescence, overnight; stronger effect = higher value. activation factor at 10 µM. 86,000 compounds, 0.16% hits;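 active means activation factor of at least 2 for MT1-MMP transcription at 10 µM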
ERa coact inh: blocks coactivator binding to human estrogen receptor alpha | TR-FRET ER-alpha LBD / SRC-1 peptide, estradiol-bound | 86,000 compounds, 1.7% hits | inhibition, % at 25.6 µM | AID 629; in the data active means inhibition above about 50%;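 further: 0% = receptor plus peptide control and 100% = peptide only without receptor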
Active calls of the source: *; [ ] = another dose, or the depositor's remark.

What do the screens show for `CCc1ccc(N(C)S(=O)(=O)c2ccc3[nH]cc(C(=O)NCCN4CCOCC4)c(=O)c3c2)cc1`?
ERa SRC1 pot: 94.0; ERb coact inh: 3.5; Smad3 FoxH1 inh: 4.0; Calb biofilm kill: 46.4*; MT1-MMP txn act: 1.1; ERa coact inh: 1.6

Results for NCCNC[C@H](O)CO ?
Smad3 FoxH1 inh: -14.8

Results for CN1CCN(c2nc3c(c(=O)n(C)c(=O)n3C)n2C)CC1 ?
Smad3 FoxH1 inh: 0.4

How did Brc1ccc2c(c1)c1nc3ccccc3nc1n2CCN1CCOCC1 do in these assays?
ERa SRC1 pot: 99.5; ERb coact inh: 44.8; Smad3 FoxH1 inh: 10.0; Calb biofilm kill: 12.9; MT1-MMP txn act: 1.4; ERa coact inh: 55.8*[fluorescence artefact?]

What do the screens show for `O=C(O)c1ccc(Cl)c2c1C1C=CCC1C(c1ccccn1)N2` (configuration not stated)?
ERa SRC1 pot: 15.4; ERb coact inh: 86.9*[fluorescence artefact?]; Smad3 FoxH1 inh: 12.9; Calb biofilm kill: 15.1; MT1-MMP txn act: 1.1; ERa coact inh: 65.0*[fluorescence artefact?]

How did Cc1cccc(Nc2nc(-c3cccs3)cs2)n1 do in these assays?
ERa SRC1 pot: 93.9; ERb coact inh: -1.1; Smad3 FoxH1 inh: 11.8; Calb biofilm kill: 5.0; MT1-MMP txn act: 2.3*; ERa coact inh: -0.6

Results for CC1(C)Cc2c(ccc3ccccc23)/C(=C/C(=O)N2CCCCC2)N1 ?
ERa SRC1 pot: 134.1; ERb coact inh: 1.1; Smad3 FoxH1 inh: -3.9; Calb biofilm kill: 9.6; MT1-MMP txn act: 1.2; ERa coact inh: 0.8

Results for Cc1cc(C)n(-c2ccc(C(=O)Nc3nc4ccccc4s3)cc2)n1 ?
ERa SRC1 pot: 207.6*[fluorescence artefact?]; ERb coact inh: 18.1; Smad3 FoxH1 inh: 1.9; Calb biofilm kill: 6.0; MT1-MMP txn act: 1.6; ERa coact inh: 8.7

Results for Oc1ccc(Cl)cc1C=Nc1cnc2ccccc2c1 ?
Smad3 FoxH1 inh: 5.0

How did NCCSCCc1ccccc1 do in these assays?
Smad3 FoxH1 inh: 3.9

How did CSc1ccccc1NC(=O)c1noc2c1CCC2 do in these assays?
ERa SRC1 pot: 51.6; ERb coact inh: 86.3*; Smad3 FoxH1 inh: 1.2; Calb biofilm kill: 9.1; MT1-MMP txn act: 1.6; ERa coact inh: 91.7*[fluorescence artefact?]

How did COC(=O)[C@@]1(Cc2ccccc2)[C@H]2c3cc(C(=O)N(C)C)n(C[C@H](O)CO)c3C[C@H]2CN1C(=O)c1ccccc1 do in these assays?
MT1-MMP txn act: 1.1

What do the screens show for `CN1CCN(C(=O)C(Cc2ccccc2)NS(=O)(=O)c2ccc3c(c2)CCC(=O)N3)CC1` (configuration not stated)?
ERa SRC1 pot: 119.2; ERb coact inh: -3.4; Smad3 FoxH1 inh: 10.2; Calb biofilm kill: 9.1; MT1-MMP txn act: 1.1; ERa coact inh: -6.2

What do the screens show for `c1ccc(-c2nc3c(ccc4ccccc43)[nH]2)nc1`?
ERa SRC1 pot: 91.1; ERb coact inh: -7.9; Smad3 FoxH1 inh: 14.3; Calb biofilm kill: 3.9; MT1-MMP txn act: 2.3*; ERa coact inh: -17.0

How did Cc1ccc(CNc2nc3ccccc3n3nnnc23)cc1 do in these assays?
ERa SRC1 pot: 208.7*[fluorescence artefact?]; ERb coact inh: 37.5; Smad3 FoxH1 inh: 11.2; Calb biofilm kill: 8.2; MT1-MMP txn act: 1.4; ERa coact inh: 50.7*

What do the screens show for `CCN(CC)c1ccc2cc(-c3nnc(-c4ccc(Br)cc4)o3)c(=O)oc2c1`?
ERa SRC1 pot: 209.6*; ERb coact inh: 32.7; Smad3 FoxH1 inh: -7.8; Calb biofilm kill: 2.7; MT1-MMP txn act: 1.3; ERa coact inh: 33.1

How did COc1ccc(C=O)cc1CSc1nnc(COc2cccc3cccnc23)o1 do in these assays?
ERa SRC1 pot: 96.4; ERb coact inh: -16.9; Smad3 FoxH1 inh: 2.0; Calb biofilm kill: 6.4; MT1-MMP txn act: 1.2; ERa coact inh: -6.4

Results for Cc1cc(C(=O)CN2C(=O)NC(Cc3c[nH]c4ccccc34)C2=O)c(C)n1C (configuration not stated) ?
ERa SRC1 pot: 96.2; ERb coact inh: 94.2*[fluorescence artefact?]; Smad3 FoxH1 inh: -1.6; MT1-MMP txn act: 1.1; ERa coact inh: -7.6

What do the screens show for `O=c1/c(=C/c2ccco2)sc2nc(-c3ccccc3Br)nn12`?
ERa SRC1 pot: 74.1; ERb coact inh: 61.7*[fluorescence artefact?]; Smad3 FoxH1 inh: -9.7; Calb biofilm kill: -3.4; MT1-MMP txn act: 1.1; ERa coact inh: 59.2*[fluorescence artefact?]

How did CC1(C)Cc2c(sc3c2c2ncnn2c2nnc(SCC(=O)NCc4ccco4)n32)CO1 do in these assays?
ERa SRC1 pot: 115.7; ERb coact inh: 74.4*[fluorescence artefact?]; Smad3 FoxH1 inh: 10.8; Calb biofilm kill: 6.6; MT1-MMP txn act: 1.1; ERa coact inh: -1.7

What do the screens show for `CCCNS(=O)(=O)c1ccc(NC(=O)Cc2cccs2)cc1`?
ERa SRC1 pot: 111.3; ERb coact inh: -0.8; Smad3 FoxH1 inh: 7.2; Calb biofilm kill: 10.3; MT1-MMP txn act: 1.3; ERa coact inh: -6.0

Results for COc1ccc(-n2nc(C(=O)NCc3ccco3)c3c4ccccc4n(C)c3c2=O)cc1 ?
ERa SRC1 pot: 328.8*[fluorescence artefact?]; ERb coact inh: 2.3; Smad3 FoxH1 inh: 4.9; Calb biofilm kill: 2.8; MT1-MMP txn act: 1.1; ERa coact inh: 3.7

How did O=C(CSc1ccccn1)c1ccc2c(c1)OCO2 do in these assays?
ERa SRC1 pot: 121.9; ERb coact inh: 2.0; Smad3 FoxH1 inh: -9.8; Calb biofilm kill: 3.7; MT1-MMP txn act: 1.2; ERa coact inh: 0.0

Results for O=C(Nc1nnc(-c2ccco2)s1)c1ccccc1 ?
ERa SRC1 pot: 101.1; ERb coact inh: 21.8; Smad3 FoxH1 inh: 11.5; Calb biofilm kill: 1.9; MT1-MMP txn act: 1.1; ERa coact inh: 7.0

Results for O=C(CCSc1nnc(-c2ccncc2)o1)Nc1ccccc1Cl ?
ERa SRC1 pot: 105.3; ERb coact inh: 1.2; Smad3 FoxH1 inh: 5.8; Calb biofilm kill: 7.8; ERa coact inh: -0.7

Results for CN1CCN(CCCNN)CC1 ?
Smad3 FoxH1 inh: 3.8

What do the screens show for `CN(C1CCCCC1)S(=O)(=O)c1ccc(C(=O)O)cc1`?
ERa SRC1 pot: 101.2; ERb coact inh: 7.5; Smad3 FoxH1 inh: -10.1; Calb biofilm kill: 24.6*; MT1-MMP txn act: 1.1; ERa coact inh: 5.5

How did O=C1/C(=C\c2ccccc2)[C@@H](NC2CCCCC2)c2ccccc21 do in these assays?
Smad3 FoxH1 inh: 25.0

What do the screens show for `C/C(N)=C(/C#N)C(=O)CSc1nnc(Nc2ccccc2C)s1`?
ERa SRC1 pot: 42.3; ERb coact inh: 65.5*; Smad3 FoxH1 inh: -7.3; Calb biofilm kill: -1.9; MT1-MMP txn act: 1.3; ERa coact inh: 51.2*[fluorescence artefact?]

Results for O=C(O)C/C=C/CC(=O)O ?
Smad3 FoxH1 inh: -7.0
